# Experimental data from PubChem BioAssay AID449762 (Southern Research Specialized Biocontainment Screening …, 2010).
# In all, about 330,000 compounds went through this assay and about 1,900 (0.58%) were called active. Not shown: some 4% with an inconclusive outcome. The list is a sample of the results. Measured potencies and affinities stand elsewhere. Unmarked numbers belong to inactive results. No stated cut-off is given here; in the data, inconclusive means inhibition above about 70% without an active follow-up result; inactive means below that.
# Assay: M. tuberculosis growth inhibition, HTS (AID 449762);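 further: bacterial growth assessed after seven days of incubation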
# Conditions: M. tuberculosis H37Rv growth inhibition, 7H9 media; at 25 µM; stronger effect = higher value
row,Structure (SMILES),inhibition [%]
1,Cc1c(Cl)cccc1NC(=O)CSc1nnnn1C,1.96
2,CC(C)Oc1ccc(C(CCNCc2ccc(O)cc2)c2ccccc2)cc1 (configuration not stated),62.7
3,COc1ccc(C(CCNCc2ccc(N(C)C)cc2)C(C)C)cc1 (configuration not stated),10.7
4,CSc1ccc(CCNC(=O)c2cc(C)nn2-c2ccccc2)cc1,3.36
5,COc1ccc(NC(=O)CCNC(=O)c2ccccc2)cc1S(N)(=O)=O,-4.86
6,CC(=O)c1ccc(COC(=O)c2cc3ccccc3oc2=O)cc1,13.6
7,COC(=O)c1ccc(COC(=O)c2cc3ccccc3oc2=O)cc1,15.8
8,CCOC(=O)c1cc2ccc(OC)cc2oc1=O,14
9,CCOC(=O)c1cc2c(ccc3ccccc32)oc1=O,52.8
10,O=C(/C=C/c1ccccc1)N1c2ccccc2Sc2ccc(C(F)(F)F)cc21,25.3
11,COc1cccc(-n2c(CN3CCN(c4ccccn4)CC3)nc3ccc([N+](=O)[O-])cc3c2=O)c1,-0.01
12,COc1ccc(NC(=O)CSc2nc3c(c(=O)n2-c2ccc(C)cc2)SCC3)c(OC)c1,-1.52
13,Cc1ccccc1C(=O)NCCCNC(=O)c1cnccn1,4.01
14,COc1ccc(CCNC(=O)CNS(=O)(=O)c2cccs2)cc1OC,-11.3
15,CCOc1ccc(S(=O)(=O)NC(Cc2cnc[nH]2)C(=O)O)cc1 (configuration not stated),-6.37
16,CC(=O)Nc1cccc(OCC(=O)Nc2ccc(F)cc2)c1,-11.2
17,C=CC(=O)Nc1cccc(Oc2ncnc3[nH]cc(-c4cnc5ccccc5c4)c23)c1,1.76
18,Cc1ccc(NC(=O)COC(=O)Cn2cnc3ccccc32)c(C)c1,5.43
19,O=[N+]([O-])/C=C/c1cn(Cc2ccc(Cl)cc2)c2ccccc12,3.28
20,Cc1cccc(Cn2cc(/C=C/[N+](=O)[O-])c3ccccc32)c1,-0.16
21,COc1cc(CN(CC2CCCO2)C(=O)c2cccs2)cc(OC)c1OC (configuration not stated),1.89
22,COc1ccc(COC(=O)C2CC(=O)N(Cc3ccc(C)cc3)C2)cc1 (configuration not stated),16.4
23,CC(C)Oc1ccc(N2CC(C(=O)Nc3ccccn3)CC2=O)cc1 (configuration not stated),10.3
24,CCOc1ccc(N2CC(C(=O)Nc3ccccn3)CC2=O)cc1 (configuration not stated),12.2
25,O=C(OCc1ccccc1Cl)C1CC(=O)N(Cc2ccco2)C1 (configuration not stated),5.47
26,O=C(O)C1CC(=O)N(c2ccc(OCc3ccccc3Cl)cc2)C1 (configuration not stated),35.8
27,NC(=O)C1CC(=O)N(c2ccc(OCc3ccccc3Cl)cc2)C1 (configuration not stated),7.94
